Results: PubChem BioAssay (EPA / NIEHS)
Several values for one entry are separate records, joined by “and”; a condition that tells them apart may be missing. Equal values may be shown once. Inconclusive results are not listed. More than one record can exist for a structure, and the calls need not agree. Activity calls are given as the source filed them. The calls were made as follows, unless noted: active = hit-call score of the fitted dose curve at least 0.9, where 1 is the maximum; inactive = score below 0.9.

Tests used:
[1] = CCTE_Shafer_MEA_acute_AB: CCTE's Alamar Blue Assay for Cytotoxicity in the Neural Acute Assay, Shafer Lab (AID 2284069; active = hit-call score of the fitted dose curve at least 0.9, where 1 is the maximum;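 also: active compounds lower the viability signal compared with DMSO wells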)
Summary of the method: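 Resazurin reduction (CellTiter Blue, 1:6 in fresh medium) read at ex 544/em 590 nm marks viability loss relative to DMSO. Cells: primary rat cortical neuron networks on microelectrode arrays, treated after baseline recording at 13 or 15 days in vitro.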

[2] = CCTE_Shafer_MEA_acute_LDH: CCTE's Lactate Dehydrogenase Assay for Cytotoxicity in the Neural Acute Assay, Shafer Lab (AID 2284086; active = hit-call score of the fitted dose curve at least 0.9, where 1 is the maximum;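 also: active means LDH release rises above DMSO vehicle level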)
Summary of the method: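 Primary rat cortical neurons on 48-well MEA plates, treated on day 13 or 15 post-plating. After the 40-min recording with compound, medium LDH release was read by absorbance at 490 nm. Gain of signal was fitted against DMSO negative control.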

[3] = CCTE_Shafer_MEA_dev_network_spike_number: CCTE's Neural Network Formation Assay for Number of Network Spikes, Shafer Lab (AID 2284048);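 also: synchronized bursts across electrodes counted on days 5 7 9 12 and integrated as AUC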;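 as to AC50: fit as a loss of signal meaning fewer network spikes than DMSO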
Summary of the method: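 Primary rat cortical neurons were seeded at 1.5 x 10^5 cells/well on PEI-coated 16-electrode MEA wells with laminin, exposed from plating day 0, compound renewed at DIV 5 and 9. Network spikes were recorded on days 5, 7, 9, 12 and summarized as trapezoidal AUC versus DMSO.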

[4] = CCTE_Shafer_MEA_dev_network_spike_peak: CCTE's Neural Network Formation Assay for Mean Number of Electrodes in Network Spike, Shafer Lab (AID 2284049);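 as to AC50: fitted for loss of signal meaning fewer electrodes in network spikes than DMSO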
Summary of the method: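 Continuous 12-day exposure of rat cortical cultures, starting at plating, on MEA plates. Endpoint: electrodes participating in network-spike peaks, AUC across DIV 5–12, DMSO as negative control.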

[5] = CCTE_Shafer_MEA_dev_spike_duration_mean: CCTE's Neural Network Formation Assay for Mean Spike Duration, Shafer Lab (AID 2284051);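 also: mean network spike duration pooled as area under curve over DIV 5 to 12 recordings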;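 as to AC50: potency for a decrease in mean network spike duration versus DMSO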
Summary of the method: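 Spontaneous activity was recorded on days 5, 7, 9 and 12 from rat cortical cultures grown on microelectrode arrays and dosed continuously from day 0, with media and compound renewed after the DIV 5 and 9 recordings. Network-spike duration was collapsed by area under the curve.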

[6] = CCTE_Shafer_MEA_dev_network_spike_duration_std: CCTE's Neural Network Formation Assay for Standard Deviation of Network Spike Duration, Shafer Lab (AID 2284052);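 also: hits are decreases in network spike duration SD versus DMSO vehicle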
Summary of the method: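 Network spike duration variability was collapsed across recordings on days 5, 7, 9 and 12 by trapezoidal area-under-curve and fitted downward against DMSO. Cultures were rat cortical neurons on PEI-coated MEA plates, dosed continuously from plating, refed with compound DIV 5/9.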

[7] = CCTE_Shafer_MEA_dev_per_network_spike_spike_number_mean: CCTE's Neural Network Formation Assay for Mean Number of Spikes in a Network Spike, Shafer Lab (AID 2284053);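 as to AC50: fitted as decrease in spikes per network spike relative to DMSO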
Summary of the method: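 Mean spike count within each network spike, taken in a 0.05 s window at its peak, was recorded on days 5, 7, 9 and 12 and integrated as trapezoidal area under the curve. Rat cortical cultures on MEA plates received continuous compound from day 0, refreshed at medium changes on DIV 5 and 9.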

[8] = CCTE_Shafer_MEA_dev_per_network_spike_spike_percent: CCTE's Neural Network Formation Assay for Percent of Spikes in a Network Spike, Shafer Lab (AID 2284054)
Summary of the method: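 Primary rat cortical neurons on 16-electrode MEA wells (PEI-coated, laminin at plating), exposed from day 0 with renewal at DIV 5 and 9; spikes within 0.05 s of network-spike peaks over total spikes, AUC across days 5, 7, 9, 12.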

[9] = CCTE_Shafer_MEA_dev_LDH: CCTE's Lactate Dehydrogenase Assay for Cytotoxicity in the Neural Network Formation Assay, Shafer Lab (AID 2284068; active = hit-call score of the fitted dose curve at least 0.9, where 1 is the maximum;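 also: exposure for twelve days from plating with re-dosing on DIV 5 and 9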)
Summary of the method: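 Primary rat cortical neurons were cultured on PEI-coated MEA plates and exposed from plating through day 12, with compound renewed at medium changes on DIV 5 and 9. LDH activity was read spectrophotometrically; loss of signal versus DMSO indicates reduced viability.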

[10] = CCTE_Shafer_MEA_dev_AB: CCTE's Alamar Blue Assay for Cytotoxicity in the Neural Network Formation Assay, Shafer Lab (AID 2284083; active = hit-call score of the fitted dose curve at least 0.9, where 1 is the maximum;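 also: resazurin reduction fluorescence as viability of cultured neurons; twelve days of exposure from plating with re-dosing on DIV 5 and 9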)
Summary of the method: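 Resazurin fluorescence, relative to DMSO, gauges viability after twelve days of exposure that began at plating of rat cortical neurons (1.5 x 10^5 cells/well, 48-well MEA); treatment renewed with full medium exchange on DIV 5 and 9.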

[11] = CCTE_Shafer_MEA_dev_mutual_information_norm: CCTE's Neural Network Formation Assay for Mutual Information Normalization, Shafer Lab (AID 2284091);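 as to AC50: mutual information between electrodes summarised as area under curve across four recording days; potency is for a decrease in mutual information relative to DMSO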
Summary of the method: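 Rat cortical cultures, 48-well MEA, continuous exposure DIV 0–12 with full media/compound change DIV 5 and 9. Readout: inter-electrode mutual information, AxIS adaptive spike detection; AUC across DIV 5/7/9/12 recordings; DMSO baseline, negative fitting direction.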

[12] = CCTE_Shafer_MEA_dev_correlation_coefficient_mean: CCTE's Neural Network Formation Assay for Mean Correlation Coefficient, Shafer Lab (AID 2284093);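 as to AC50: well mean pairwise spike train correlation integrated as AUC over recording days 5 to 12; potency fitted for loss of correlation relative to DMSO vehicle wells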
Summary of the method: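 Primary rat cortical neurons on PEI-coated 48-well MEA plates (16 electrodes/well) were exposed from plating day 0 through DIV12, with compound renewed at DIV5 and 9. Pairwise spike correlations were averaged per well; trapezoidal AUC across DIV5, 7, 9, 12.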

[13] = test system: DIO2 (gene 1734); test: CCTE_GLTED_hDIO2: CCTE's human Deiodinase 2 (DIO2) Inhibition Assay, Great Lakes Toxicology and Ecology Division (GLTED) Lab (AID 2284050; active = hit-call score of the fitted dose curve at least 0.9, where 1 is the maximum)
Summary of the method: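 Cell-free human DIO2 enzyme was incubated with test chemical for 3 h; iodide liberated from substrate was then quantified by the Sandell-Kolthoff reaction (absorbance), run in triplicate. Loss of signal versus DMSO baseline indicated inhibition.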

[14] = test system: DIO3 (gene 1735); test: CCTE_GLTED_hDIO3: CCTE's human Deiodinase 3 (DIO3) Inhibition Assay, Great Lakes Toxicology and Ecology Division (GLTED) Lab (AID 2284055; active = hit-call score of the fitted dose curve at least 0.9, where 1 is the maximum;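 also: potency is for inhibition seen as loss of released iodide signal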)
Summary of the method: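 Cell-free assay with human DIO3 enzyme produced by adenovirus expression; enzyme incubated with test chemical for 3 hours. Liberated iodide then measured by Sandell-Kolthoff absorbance; loss of signal versus DMSO baseline indicates inhibition, run in triplicate.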

[15] = UKN5_HCS_SBAD2_cell_viability: Viability Assessment in the University of Konstanz (UKN) Leist Lab Neurite Outgrowth Assay in human iPSC-derived immature Dorsal Root Ganglia Neurons (UKN5) (AID 2284056)
Summary of the method: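 iPSC-derived immature peripheral neurons (SBAD2) seeded on Matrigel with CHIR99021, SU5402 and DAPT, dosed 1 h later for 24 h. Viability from Hoechst H-33342 and calcein-AM live staining, high-content imaging; bidirectional fit versus DMSO.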

[16] = UKN5_HCS_SBAD2_neurite_outgrowth: University of Konstanz (UKN) Leist Lab Neurite Outgrowth Assay in human iPSC-derived immature Dorsal Root Ganglia Neurons (UKN5) (AID 2284070); settings: actives raise or lower the signal
Summary of the method: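 Human iPSC-derived immature DRG neurons (SBAD2) on Matrigel with CHIR99021 (1.5 uM), SU5402 (5 uM), DAPT (5 uM); compounds added 1 h post-seeding for 24 h. Calcein-AM neurite area imaged; bidirectional fit vs DMSO.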

[17] = UKN2_HCS_IMR90_neural_migration: University of Konstanz (UKN) Leist Lab Neural Crest Cell Migration Assay in human induced IMR90 Pluripotent Stem Cells (UKN2) (AID 2284204); settings: actives raise or lower the signal
Summary of the method: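 iPSC-derived IMR90 neural crest cells on PLO/laminin/fibronectin were seeded around silicone stoppers; after stopper removal, migration in N2-S medium with EGF and FGF ran 24 h before 24 h chemical exposure. Calcein-AM/Hoechst high-content imaging; bidirectional fit versus DMSO.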

[18] = UKN4_HCS_LUHMES_neurite_outgrowth: University of Konstanz (UKN) Leist Lab Neurite Outgrowth Assay in human LUHMES cells (UKN4) (AID 2284206); settings: actives raise or lower the signal
Summary of the method: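 LUHMES neuronal precursors differentiated 2 days, replated without cAMP/GDNF, then exposed to chemicals for 24 h. Neurite area imaged by high-content microscopy after calcein-AM staining; Hoechst H-33342 marks viability. Bidirectional fit versus DMSO.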

Measured: AC50

O=S(=O)(O)c1ccc(N=Nc2c(O)ccc3cc(S(=O)(=O)O)ccc23)cc1
inactive: [1] | [2]

OC(Cn1cncn1)(Cn1cncn1)c1ccc(F)cc1F
inactive: [3] | [4] | [5] | [6] | [7] | [8] | [9] | [10] | [11] | [12]

Cn1c(=O)c2[nH]cnc2n(C)c1=O
inactive: [1] | [2]

OCc1ccccc1
inactive: [2]

FC(F)(F)COC(OCC(F)(F)F)OCC(F)(F)F
inactive: [3] | [4] | [5] | [6] | [7] | [8] | [9] | [11] | [12]

COCc1nnc(-c2ccc[n+]([O-])c2)n1-c1c(Cl)c(Cl)cc2[nH]c(=O)c(=O)[nH]c12
inactive: [1] | [2]

C=CCc1cc(S(=O)(=O)c2ccc(O)c(CC=C)c2)ccc1O
active: [13] 120000 nM | [14] 62500 nM
inactive: [1] | [2]

c1ccc(C(O[C@@H]2CCCN(CCc3ccc4c(c3)OCO4)C2)c2ccccc2)cc1
inactive: [1] | [2]

OC(O)(C(F)C(O)(O)C(F)(F)F)C(F)(F)F
active: [12] 2.98 µM
inactive: [3] | [4] | [5] | [6] | [7] | [8] | [9] | [10] | [11] | [12]

COc1cc(C(C)C)c2c(c1)S(=O)(=O)N(COc1cc(=O)n3cccc(OCCN4CCCCC4)c3n1)C2=O
active: [13] 11700 nM | [14] 4670 nM
inactive: [1]

NC(=O)N1c2ccccc2C=Cc2ccccc21
active: [18] 150000 nM
not listed: [1] | [2] | [10] | [13] | [14]
inactive: all other assays above

C[C@]12C=CC(=O)C=C1CC[C@H]1[C@@H]3C[C@@H](O)[C@](O)(C(=O)CO)[C@@]3(C)C[C@H](O)[C@@]12F
active: [4] 116 nM | [8] 570 nM | [12] 0.202 µM
inactive: [3] | [5] | [6] | [7] | [9] | [10] | [11]

CCCCCCCCCCCCCCCCOS(=O)(=O)O
active: [13] 28900 nM | [14] 6120 nM

OC(CCl)CCl
inactive: [1] | [2]

NNC(=O)c1ccncc1
active: [4] 2980 nM
inactive: [3] | [5] | [6] | [7] | [8] | [10] | [11] | [12]

OCCC(F)(F)C(F)(F)C(F)(F)C(F)(F)F
inactive: [3] | [4] | [5] | [6] | [7] | [8] | [11]
active: [12] 3.75 µM

CCCCC(CC)C(=O)OCCOCCOCCOC(=O)C(CC)CCCC (stereo not drawn)
inactive: [2]

CCN(CC)C(=S)SSC(=S)N(CC)CC
active: [3] 102 nM and 52.1 nM | [4] 110 nM and 50.8 nM | [5] 106 nM and 47.6 nM | [6] 100 nM and 40.6 nM | [7] 102 nM and 55.3 nM | [8] 161 nM and 86.3 nM | [9] 120 nM and 58 nM | [10] 146 nM and 58.6 nM | [11] 94.3 nM and 37.8 nM | [12] 110 nM and 63.3 nM

CC(C)C(=O)Nc1ccc([N+](=O)[O-])c(C(F)(F)F)c1
inactive: [2]

COc1cc2c(c(OC)c1OC)-c1ccc(OC)c(=O)cc1[C@@H](NC(C)=O)CC2
inactive: [1]
active: [3] 26 nM | [4] 26.1 nM | [5] 24.8 nM | [6] 3.22 nM | [7] 12.7 nM | [8] 3 nM | [9] 16.7 nM | [10] 23.2 nM | [11] 23.8 nM | [12] 0.0234 µM
